The panel holds about 83,000 compounds, 20% with a hit somewhere; the sample as a whole holds those more often.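 Values shown are percent growth following 48 h exposure of cells in 96-well plates to a single concentration of compound; below 10 was considered active.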 Active and inactive are the calls of the source.

This experiment has as its system MDA-MB-468 breast. Briefly: NCI-60 one-dose screen, 48 h (100 = growth as untreated, 0 = no growth, -100 = all killed). As to conditions: 10 µM unless noted.
Take `Cc1ccc(S(=O)(=O)Nc2ccc(-c3cc(-c4cccc(F)c4)c(C#N)c(N)n3)cc2)cc1`: the growth is -14.9% (active).

`COc1cc(-c2cc3ncccc3c3[nH]c(=O)c4cccnc4c23)cc(OC)c1OC`: the growth is -10.5% (active).

Regarding `CC(=O)c1nc2ccccc2n1CCn1cc(CC(N)C(=O)O)c2ccccc21` (centres undefined), the growth is 118% (inactive).

Take `Cc1ccc(C(=O)c2ccc(CC(=O)N/N=C/c3cccc(O)c3O)n2C)cc1`: the growth is 54.9% (inactive).

`CC(C)c1ccc(NC(=O)Nc2ccc(NC(=O)CCCC(=O)NOCc3ccccc3)cc2)cc1`: the growth is 85% (inactive).

In the case of `NCCCNc1nc2ccccc2c2c(=O)c3cccc(F)c3sc12`, the growth is -11.3% (active).

In the case of `COc1ccc(-c2cn[nH]c2-c2cc(OC)c3c(c2)OCO3)cc1`, the growth was 36.1% (inactive).

With `CC1=NCC2NC(=O)NC(C)=C12` (centres undefined), the growth is 92.3% (inactive).

For the compound `C=CC(=O)Nc1cccc(Nc2nc(Nc3ccc(OCCOC(F)F)cc3)ncc2F)c1`, the growth was -27.9% (active).

For the compound `COc1cc(Nc2ncnc(Nc3ccc4c(n3)NC(=O)C(C)(C)O4)n2)cc(OC)c1OC`, the growth is -24.5% (active).

In the case of `CCOC(=O)N1C/C(=C/c2ccc(OC)cc2)C(=O)/C(=C/c2ccc(OC)cc2)C1`, the growth is -28.9% (active).

`CCN(CC)CCNc1ccc(CO)c2sc3ccccc3c(=O)c12`: the growth was -41.4% (active).

On to `CS(=O)(=O)c1nccc(-c2c(-c3cccc(OCCc4ccccc4)c3)nc3sccn23)n1`, for which the growth is 20.2% (inactive).

As to `Cc1ccc2nc(NC(=O)CSC(=S)N3CCN(C)CC3)sc2c1`, the growth was 116% (inactive).

As to `CCCNC(=O)Oc1ccc(/C(=C(/C)Cc2ccc(OC)cc2)c2ccc(OCCN3CCCCC3)cc2)cc1`, the growth is 79.6% (inactive).

Take `Nc1nc(SN=Nc2ccc(S(N)(=O)=O)cc2)c2[nH]cnc2n1`: the growth is -9.35% (active).

With `Cc1ccc(O)c(N)c1`, the growth is 98.9% (inactive).

For `CCCCN(Cc1ccc(C(=O)NO)cc1)C(=O)Nc1ccc(OCCCCCCCCCn2cc(CCCCC(=O)N[C@H](C(=O)N3C[C@H](O)C[C@H]3C(=O)NCc3ccc(-c4scnc4C)cc3)C(C)(C)C)nn2)cc1`, the growth is 0.0949% (active).

As for `O=C1c2ccccc2NC(n2sc3ccccc3c2=O)N1c1ccccc1` (centres undefined), the growth is 106% (inactive).

`CCN1CCN(c2ccc(NC(=O)Nc3ccc4c(ccn4-c4ccnc(C(=O)NC)c4)c3)cc2C(F)(F)F)CC1`: the growth is 65.9% (inactive).

Turning to `CN(C)CCOc1ccc2c(c1)C(=O)/C(=C\c1ncc([N+](=O)[O-])n1C)C2`, the growth was -78.5% (active).

Consider `CCCCSC1=C(Cl)CN(c2ccc(Cl)cc2)C1=O`, for which the growth is 77.9% (inactive).

For `CCOC(=O)c1ccc2c(c1)c1c(C)c3cnccc3c(C)c1n2C`, the growth was -81.8% (active).

Take `O=C(O)c1ccc(-n2cc(CNc3ccc(Oc4ccccc4)cc3)c(-c3ccccc3)n2)cc1`: the growth was 99.8% (inactive).

Turning to `Cc1nn(-c2ccc(Cl)cc2)c2nc3c(nc12)c(=O)oc1ccccc13`, the growth was 125% (inactive).

As for `O=C(Oc1ccc(CCl)cc1)c1ccccc1`, the growth is -62.7% (active).

Regarding `COc1ccc(/C=C2\N=C(c3cccnc3)N(c3ccccc3)NC2=O)cc1`, the growth was 94.1% (inactive).

Consider `CC[C@@H](C(=O)[C@H](C)[C@H](O)[C@@H](C)[C@H]1O[C@H]([C@@H](CC)C(=O)O)CC[C@H]1C)C1O[C@]2(C=C[C@@H](O)[C@]3(CC[C@@](C)([C@H]4CC[C@](O)(CC)[C@H](C)O4)O3)O2)[C@H](C)C[C@@H]1C` (some centres undefined), for which the growth is 0.843% (active).

Regarding `Cl.[Pt].[c-]1ccccc1-c1ccccn1.c1ccc(P(c2ccccc2)C([PH+](c2ccccc2)c2ccccc2)[PH+](c2ccccc2)c2ccccc2)cc1`, the growth is -6.8% (active).

Take `C/C(=N\NC(=O)CSc1nc2sc3c(c2c(=O)n1-c1ccccc1)CCC(C)C3)c1ccc(Cl)cc1` (centres undefined): the growth was -28% (active).

As to `CCC(C)CC(C)C(=O)c1c(O)ccn(O)c1=O` (centres undefined), the growth is 13.8% (inactive).

With `O=C(N/N=C/c1ccccc1O)Nc1nn[nH]n1`, the growth was 97.6% (inactive).

Turning to `CC(Br)C(OC(=O)c1ccccc1Cl)c1cc2c(cc1Br)OCO2` (centres undefined), the growth is 66.4% (inactive).

Consider `CN(C)CCCNc1nc2ccccc2c2c(=O)c3cc(F)ccc3sc12`, for which the growth is -6.97% (active).

Turning to `Cc1nc2sccn2c1-c1csc(Nc2ccccc2Cl)n1`, the growth is 19% (inactive).

Take `CC(C)NCC(O)COc1ccc(CCOCC2CC2)cc1` (centres undefined): the growth was 103% (inactive).

Regarding `Cc1ccc(C)c(-c2csc(Nc3ccc(C)c(C)c3)n2)c1`, the growth is 14.5% (inactive).

With `COc1ccn2c(C(C)=O)cc(C(=O)c3ccc4c(c3)Sc3ccccc3N4)c2c1`, the growth is -4.11% (active).

As to `COc1ccc(/C=C(\C#N)n2nnc3cc(F)c(F)cc32)c(OC)c1OC`, the growth was 35.3% (inactive).

For the origin of these results see PubChem BioAssay (NCI).
